Reference: PubChem BioAssay (EPA / NIEHS)
“And” between values parts separate entries of the source, which are not always exact repeats. Equal entries are not always repeated. The source holds several records for some structures; these can differ, active in one and inactive in another. The source made the active and inactive calls. How the source made its calls: active means hit-call score of the fitted dose curve at least 0.9, where 1 is the maximum; inactive means score below 0.9.

Test: ATG_TCF_b_cat_CIS: Attagene CIS-FACTORIAL HepG2 Assay for human T-Cell-Factor with beta-catenin (TCF/b-cat) (AID 2282965)
Conditions: HepG2 TCF/beta-catenin cis-reporter transcription, actives raise or lower the signal
Protocol: ATG_CIS is a cell-based, multiplexed-readout assay that uses HepG2, a human liver cell line, with measurements taken at 24 hours after chemical dosing in a 24-well plate.ATG_TCF_b_cat_CIS is one of 52 assay component(s) measured or calculated from the ATG_CIS assay. It is designed to make measurements of mRNA induction, a form of inducible reporter, as detected with fluorescence intensity signals by Reverse transcription polymerase chain reaction (RT-PCR) and Capillary electrophoresis technology.Data from the assay component ATG_TCF_b_cat_CIS was analyzed into 1 assay endpoint. This assay endpoint, ATG_TCF_b_cat_CIS, was analyzed with bidirectional fitting relative to DMSO as the negative control and baseline of activity. Using a type of inducible reporter, measures of mRNA for gain or loss-of-signal activity can be used to understand the reporter gene at the transcription factor-level as they relate to the gene TCF7 and TCF7L2 and LEF1 and TCF7L1. Furthermore, this assay endpoint can be referred to as a primary readout, because this assay has produced multiple assay endpoints where this one serves a reporter gene function. To generalize the intended target to other relatable targets, this assay endpoint is annotated to the dna binding intended target family, where the subfamily is HMG box protein.
Human liver HepG2 cells are transiently transfected with multiple reporter transcription units (MRTUs) in 6-well plates using FuGene 6 reagent (Roche; 3 ml FuGene/1 mg DNA). The MRTU constructs are regulated by a cis-regulating element (promoter). […] A major difference between the CIS and TRANS system is that in CIS activities of endogenous TFs are measured, whereas the TRANS assay evaluates changes in activities of exogenous, chimeric NR-Gal4 proteins. […] At the end of 24 hour incubation, total RNA was isolated using TriZol reagent (Invitrogen). The isolated RNA is then reverse-transcribed using oligo(dT) primer and Mo-MLV reverse transcriptase (Invitrogen) with DNAse I (Ambion) treatment for 30 min. The one-tenth of the produced cDNA was amplified by PCR using Taq DNA polymerase (Invitrogen) and two reporter sequence-specific primers. The PCR products were fluorescently labeled by primer extension with 6-arboxyfluorescein (6-FAM) 5'-labeled reporter sequence-specific primer (2 min at 95 C, 20 s at 68 C and 10 min at 72 C) and these products were digested with 5U of HpaI (New England Biolabs) for 2h at 37 C. The fragments were purified using Qiaquick PCR columns (Qiagen), analyzed on an ABI 3130xL genetic analyzer (Applied Biosystems) with peak positions identified by using a set of X-rhodamine (ROX)-labeled MapMarker1000 molecular weight standards (BioVentures). The raw capillary electrophoresis data was processed using Attagraph software (Attagene).

Row | SMILES | outcome | AC50
1 | O=c1cc(-c2ccccc2)oc2ccc3ccccc3c12 | inactive | 
2 | CC1CCC(C(=O)O)CC1 (stereo not given) | inactive | 
3 | CC1CCC(CO)CC1 (stereo not given) | inactive | 
4 | CC1=NN(c2ccccc2)C(=O)C1 | inactive | 
5 | CCCCc1ccc2ccccc2c1S(=O)(=O)O | inactive | 
6 | Cc1cc(C(=C2C=CC(=Nc3ccc(S(=O)(=O)O)cc3)C=C2)c2ccc(Nc3ccc(S(=O)(=O)O)cc3)cc2)cc(S(=O)(=O)O)c1N | inactive | 
7 | CCOC=O | inactive | 
8 | O=C(Nc1cccc([N+](=O)[O-])c1)c1cc2ccccc2cc1O | inactive | 
9 | N=C(N)c1ccc(OCCCCCOc2ccc(C(=N)N)cc2)cc1 |  | 36.6 µM (active)
10 | O=C(NO)c1ccccc1 |  | 18.9 µM (active) [middle of 4 runs]
11 | Nc1cc(Cl)c(-c2cc(Cl)c(N)cc2Cl)cc1Cl | inactive | 
12 | CCC(=O)C=Cc1ccc(OC)cc1 | inactive | 
13 | Oc1c(Cl)ccc(Cl)c1Cl | inactive | 
14 | C=CC(C)(CCC=C(C)C)OC(C)=O (stereo not given) | inactive | 
15 | O=C(O)c1cccc(C(=O)O)n1 | inactive | 
16 | CCC(=O)O | inactive | 
17 | FC1(F)C=CC(F)(F)C1(F)F | inactive | 
18 | CCCCCCCCCCCC[N+](C)(C)Cc1ccccc1 | inactive | 
19 | Cc1ccc(S(=O)(=O)O)cc1 | inactive | 

Row | SMILES | outcome | AC50
20 | C=C(c1ccc(C(=O)O)cc1)c1cc2c(cc1C)C(C)(C)CCC2(C)C | inactive | 13.7 µM (active)
21 | CCCCCC(C)OC(=O)COc1ccc(Cl)c2cccnc12 (stereo not given) | inactive | 
22 | O=C1c2ccccc2C(=O)c2c(O)c(O)cc(O)c21 | inactive | 
23 | FC(F)(F)C1(F)C(F)(F)C(F)(F)C(F)(F)C(F)(C(F)(F)F)C1(F)F (stereo not given) | inactive | 
24 | COC(O)c1ccccc1 (stereo not given) | inactive | 
25 | NC(=NCCCCCCN=C(N)/N=C(\N)Nc1ccc(Cl)cc1)/N=C(\N)Nc1ccc(Cl)cc1 | inactive | 23 µM (active) and 25.4 µM (active)
26 | O=S(=O)(O)c1ccc2cc(O)ccc2c1 | inactive | 
27 | C=Cc1ccc(O)c(OC)c1 | inactive | 
28 | OCC(CO)(CBr)CBr | inactive | 
29 | CCN(CCC#N)c1ccccc1 | inactive | 
30 | C=CC(F)(F)C(F)(F)C(F)(F)C(F)(F)F | inactive | 
31 | CCCCCCCCCCCC(=O)O | inactive | 
32 | O=C(F)C(F)(F)C(F)(F)C(F)(F)C(=O)F | inactive | 
33 | CCc1ccccc1O | inactive | 
34 | Oc1cc2ccccc2cc1O | inactive | 
35 | CCOCCOCC | inactive | 
36 | O=C(F)C(F)(F)C(F)(F)C(F)(F)C(F)F | inactive | 
37 | O=C1C=CC(=O)N1c1cccc(N2C(=O)C=CC2=O)c1 | inactive | 
38 | Cc1ccc(C(=O)c2ccccc2)cc1 | inactive | 
